# Source: PubChem (National Center for Advancing Translational Sciences (NCATS))
# Sampled rows, rich in hits. Any-hit rate of the full collection: about 2.3%.
# S2 tox: Viability Counterscreen for Primary qHTS for Inhibitors of ATXN expression | S2 cells (HEK-293 line with an ATXN2-luciferase reporter) viability, CellTiter-Fluor protease fluorescence, 24 h | Potency, µM (highest dose often 56.7 µM), actives largely listed as cytotoxic | 400,000 compounds, 0.49% hits; further: nearly all actives have a fitted effect of over 40% in size
# HepG2 tox-1: qHTS for Inhibitors of TGF-b: Cytotox Counterscreen; Potency, µM (top dose mostly 46.1 µM), usual class: cytotoxic; AID 588856, 2011; 410,000 compounds, 0.76% hits; HepG2 CAGA-GFP viability, ATP luminescence, 18 h
#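 CellTiter-Glo luminescence gave cytotoxicity after 18 hours at 37 degrees C. The cells were HepG2 CAGA-GFP in 1% FBS DMEM, stimulated with 500 pg/mL TGF-beta after compound addition. %Activity was normalised to no-cell wells (complete cell-killing) and DMSO (no toxicity), and curves were fitted and classified.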
# TGFb SMAD3 inh: qHTS for Inhibitors of TGF-b; 410,000 compounds, 1.2% hits; Potency, µM (doses to about 46.1 µM), usual class: inhibitors; HepG2 CAGA-GFP TGF-b/SMAD3 reporter, GFP fluorescence, 18 h; TGF-beta stimulated, 500 pg/mL final; further: nearly all actives have a fitted effect of over 65% in size
#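 Smad-responsive CAGA-GFP expression was quantified in HEPG2 cells exposed to compounds and 500 pg/mL final TGF-beta for 18 h at 37 degrees C; unstimulated wells defined full inhibition.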
# ATXN2 expr inh: Primary qHTS for Inhibitors of ATXN expression; AID 1745845, 2022; Potency, µM (titrated, usually from 57 µM), usual class: inhibitors; 360,000 compounds, 0.72% hits; HEK-293 ATXN2-luciferase reporter, luminescence, 24 h; further: nearly all actives have a fitted effect of over 55% in size
#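 ATXN2-luciferase reporter cells (luciferase flanked by upstream and downstream ATXN2 gene portions) were treated 24 h at 37 °C with compounds at up to 57 uM. SteadyGlo luminescence gave expression; GF-AFC fluorescence gave viability.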
# TGFb confirm: qHTS for Inhibitors of TGF-b: Confirmation of Cherry Picks; shares compounds with TGFb SMAD3 inh; HepG2 CAGA-GFP TGF-b reporter, GFP fluorescence, 18 h; cells stimulated with TGF-beta, 500 pg/mL; Potency, µM (series often up to 46.1 µM), most hits filed as inhibitors; 1,600 compounds, 63% hits; AID 720534, 2013; further: nearly all actives have a fitted effect of over 65% in size
# HepG2 tox-2: qHTS for Inhibitors of TGF-b: Cytotox Counterscreen for Cherry Picks | Potency, µM (series often up to 46.1 µM), usual class: inhibitors | 1,600 compounds, 27% hits | HepG2 CAGA-GFP viability, ATP luminescence, 18 h; cells stimulated with TGF-beta, 500 pg/mL | shares compounds with TGFb SMAD3 inh; further: nearly all actives have a fitted effect of over 70% in size
# TGFb CCL64 inh: qHTS for Inhibitors of TGF-b: CCL64 Cells Orthogonal Assay for Cherry Picks. shares compounds with TGFb SMAD3 inh. CCL64 CAGA-GFP reporter, TGF-b stimulated, GFP fluorescence, 18 h. Potency, µM (top dose mostly 46.1 µM), hits mostly inhibitors. 1,600 compounds, 41% hits. AID 720536, 2013; further: nearly all actives have a fitted effect of over 65% in size
# TGFb COP inh: qHTS for Inhibitors of TGF-b: Hit Validation in HepG2 Cells using COP promoter; HepG2 COP-GFP TGF-b reporter, GFP fluorescence, 18 h; cells stimulated by added recombinant TGF-beta; 1,600 compounds, 3% hits; Potency, µM (top dose mostly 46.1 µM), usual class: inhibitors; shares compounds with TGFb SMAD3 inh; further: nearly all actives have a fitted effect of over 70% in size
# Numbers stand for hits; n = inactive; u = inconclusive; x = no result shown; [ ] = dose if it differs, or a comment. The call rests on the fitted dose curve; in most records, active means well fitted curve in the direction sought with a large enough effect; inconclusive means small, poorly fitted or top-dose-only effect, or another doubt; inactive means no such curve, though single readings can be large; an effect the other way counts as inactive or inconclusive.
SMILES,S2 tox,HepG2 tox-1,TGFb SMAD3 inh,ATXN2 expr inh,TGFb confirm,HepG2 tox-2,TGFb CCL64 inh,TGFb COP inh
COC(=O)c1[nH]c2c(c1C)C(=O)CC(c1ccccc1)C2 (stereo not drawn),u,n,u,n,u,n,u,n
CN(C)c1ccc(-c2nn3c(-c4ccccc4Cl)nnc3s2)cc1,n,n,u,n,4.6µM,n,10µM,n
Cc1cccc(N2CCN(C(=O)c3cn(C)c(=O)c4c3c3ccccc3n4C)CC2)c1C,n,n,10µM,u,u,u,20.6µM,n
CCN(C[C@H]1N[C@@](Cc2ccccc2)(C(=O)OC)[C@H]2C(=O)N(Cc3ccccc3)C(=O)[C@@H]12)C(=O)Nc1ccc(C)cc1,u,n,u,n,14.6µM,n,u,n
COc1ccc(CNC(=O)C[C@H]2C[C@H](C(=O)N3CCCCC3)[C@@]3(CCc4ccccc4)c4[nH]c5ccc(Cl)cc5c4CCN3C2=O)cc1OC,u,n,6.31µM,n,8.2µM,n,6.51µM,n
COC(=O)[C@@H]1C[C@@H](NC(=O)c2ccc(C(F)(F)F)cc2)CN1Cc1cccc(O)c1,n,x,x,x,x,x,x,x
O=S(=O)(c1ccc(NC(=S)NN=Cc2ccccc2O)cc1)N1CCCCC1,n,n,13µM,n,16µM,u,u,n
CN(Cc1cccs1)c1nc(-c2cccnc2)nc2ccccc12,x,n,14.1µM,n,25.9µM,u,18.4µM,n
COc1ccc(CCNc2c3ccccc3nc3ccccc23)cc1OC,u,n,16µM,u,15µM,21µM,26µM,n
CC(=O)c1ccc(-c2cnc3c(NC=O)cc(-c4ccccc4Oc4ccccc4)cn23)cc1,x,n,11µM,u,u,n,u,n
O=C[C@H](O)[C@@H](O)[C@H](O[C@H]1O[C@H](CO)[C@@H](O[C@H]2O[C@H](CO)[C@@H](O)[C@H](O)[C@H]2O)[C@H](O)[C@H]1O)[C@H](O)CO,n,x,x,x,x,x,x,x
O=S(=O)(c1ccc(Cl)cc1)N1CCOCC1,x,n,n,x,x,x,x,x
COc1cccc(CNc2nc3cc(-c4ccc(C)cc4)sc3c(=O)n2C)c1OC,n,n,10µM,n,2.6µM,u,12µM,n
CN(C)c1ccc2nc3ccc(=O)cc-3sc2c1,n,n,u,x,x,x,x,x
CNc1ccc(C=O)cc1Cl,x,n,n,x,x,x,x,x
O=C(C1=C[C@@H](c2ccc(C(F)(F)F)cc2)C[C@@H](OCc2ccc(CO)cc2)O1)N1CCN(Cc2ccccc2)CC1,u,n,14µM,u,18µM,n,u,n
COc1cccc(NC(=O)c2ccc3c(c2)OCO3)c1,n,n,n,n,x,x,x,x
COc1cccc(Cl)c1NC(=O)N1CCN(c2cc(C)nc3ccccc23)CC1,u,n,12.6µM,u,n,u,u,n
CCc1ccc(NC(=O)c2nc(SCc3ccccc3F)ncc2Cl)cc1,x,n,n,x,x,x,x,x
Cc1ccc(C2(c3ccc(C)cc3)CC2C(=O)Nc2ccc([N+](=O)[O-])cc2O)cc1 (stereo not drawn),x,11.2µM,3.98µM,15.8µM,5.8µM,8.2µM,7.31µM,u
CCN(c1ccccc1)S(=O)(=O)c1ccc(NC(=O)c2nc(S(C)(=O)=O)ncc2Cl)cc1,x,6.3µM,6.3µM,13µM,4.1µM,5.2µM,1.5µM,6.5µM
O=C(Nc1ccccc1Cl)C1C(c2ccccc2)C1(Cl)Cl (stereo not drawn),x,n,u,x,x,x,x,x
CCN(CC(O)Cn1c2ccccc2c2ccccc21)S(=O)(=O)c1ccc(C)cc1 (stereo not drawn),n,n,10µM,n,21µM,u,u,n
COC(=O)c1cccc(-n2sc3ccccc3c2=O)c1,u,n,u,n,x,x,x,x
CCCCCCN1C[C@H](n2cc(-c3ccc(F)cc3)nn2)[C@@H](O)C[C@@H]1c1ccc(Cl)cc1,x,11µM,7.1µM,32µM,21µM,u,18µM,u
SMILES,S2 tox,HepG2 tox-1,TGFb SMAD3 inh,ATXN2 expr inh,TGFb confirm,HepG2 tox-2,TGFb CCL64 inh,TGFb COP inh
CN1CCN(S(=O)(=O)c2ccc(NC(=O)Nc3cccc(Cl)c3)cc2)CC1,n,n,u,n,x,x,x,x
CC(=O)N(CC(O)CO)c1c(I)c(C(=O)NCCO)c(I)c(C(=O)NCC(O)CO)c1I (stereo not drawn),n,x,x,n,x,x,x,x
Cc1ccc(-c2nc(Nc3ccc(O)cc3)c3ccccc3n2)cc1,n,n,u,n,u,u,15µM,n
CCCOc1ccc(C(=O)Nc2cccc(NC(=O)c3cccc(Cl)c3)c2)cc1,u,n,n,n,x,x,x,x
CN(C)c1ccc(C(=O)N2CCCC(Cn3cc(C(=O)N4CCCC4)nn3)C2)cc1 (stereo not drawn),n,x,x,x,x,x,x,x
Cc1ccc(Nc2nc(-c3c(C)nc4ccccn34)cs2)cc1,u,n,10µM,u,2.6µM,u,1.3µM,n
O=C(Cc1ccccc1)NCC(=O)OCC(=O)c1ccc2ccccc2c1,x,n,n,x,x,x,x,x
CCCc1cc(-c2[nH]ncc2-c2ccc(C(=O)OCC)o2)c(O)cc1O,u,20µM,10µM,n,n,n,u,n
COc1cccc2c1C(=O)/C(=C\c1ccc(N(C)C)cc1)C2,x,n,n,x,x,x,x,x
COc1ccccc1NC(=O)c1cc2cc(Br)ccc2cc1O,n,n,5.6µM,x,7.3µM,8.2µM,5.8µM,n
Cc1cc(C)cc(Oc2coc3cc(OC(=O)c4cccs4)ccc3c2=O)c1,n,n,u,n,u,n,n,n
Clc1ccc2nc(-c3ccco3)c(Cc3ccccc3)n2c1,u,n,11.2µM,n,14.6µM,u,u,n
COc1ccc(-c2cc(C3CC3)nc(SCC(=O)c3cccs3)c2C#N)cc1,n,n,n,n,x,x,x,x
COCCN(Cc1cc2cc3c(cc2nc1Cl)OCO3)C(=O)c1ccc(C)cc1,n,n,u,x,u,n,n,n
Cc1ccccc1C(=O)Nc1cccc(-c2nnc(SCC(=O)NCc3ccco3)n2C)c1,x,n,n,x,x,x,x,x
N#CCc1ccc(NC(=O)/C=C/c2ccc([N+](=O)[O-])o2)cc1,12.6µM,11.2µM,7.08µM,8.91µM,2.59µM,5.8µM,9.2µM,u
O=C(Nc1ccccc1)Nc1nnc(CSCc2ccccc2Cl)s1,u,n,7.94µM,u,u,n,u,n
